The record followed here is PubChem BioAssay (EPA / NIEHS).

What is called AC50 is the concentration giving half of the maximal activity seen.

Assay [1] is described as follows: ATG_ISRE_CIS: Attagene CIS-FACTORIAL HepG2 Assay for human Interferon Regulatory Factor 1 (IRF1) binding to an Interferon-Stimulated Response Element (ISRE) (AID 2282948). To be noted: HepG2 ISRE cis-reporter (Attagene), mRNA transcription readout; actives raise or lower the signal. The procedure, abridged: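 Endogenous transcription factor activity read as reporter transcript abundance via RT-PCR and capillary electrophoresis. HepG2 cells transiently transfected, 24 h chemical exposure. Gain or loss fitted against DMSO baseline.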

The nature of assay [2]: ATG_M_06_CIS: Attagene CIS-FACTORIAL HepG2 Assay for M06 Transcription Factor (Internal Marker) (AID 2282950). The following applies: HepG2 Attagene CIS-FACTORIAL M06 internal marker reporter; actives raise or lower the signal. The procedure, abridged: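 Fluorescence-labelled RT-PCR products from cis-promoter reporter units, cut with HpaI and resolved by capillary electrophoresis, give the signal. Cells are human HepG2, dosed for 24 h. Serves as background control, fitted relative to DMSO.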

Assay [3] has as its target Hypoxia-inducible factor 1-alpha (Homo sapiens) (UniProt Q16665). Briefly: ATG_HIF1a_CIS: Attagene CIS-FACTORIAL HepG2 Assay for human Hypoxia Inducible Factor 1 (HIF1A) (AID 2282951). To be noted: HepG2 Attagene cis-factorial HIF1a reporter transcription; actives raise or lower the signal. Summed up: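 In this multiplexed cell assay, HepG2 cells bearing transfected cis reporters are dosed for 24 h and reporter mRNA is read by RT-PCR plus capillary electrophoresis; signal increases and decreases are both scored against DMSO.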

In assay [4] the target is Hepatocyte nuclear factor 6 (Homo sapiens) (UniProt Q9UBC0). Briefly: ATG_HNF6_CIS: Attagene CIS-FACTORIAL HepG2 Assay for human Hepatocyte Nuclear Factor 6 (HNF6) (AID 2282952). To be noted: HepG2 Attagene cis-factorial HNF6 reporter transcription; actives raise or lower the signal. Summed up: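 Readout: fluorescent reporter-transcript fragments resolved by capillary electrophoresis after RT-PCR, reflecting endogenous factor activity in transfected HepG2. Exposure 24 h. Gain or loss of signal fitted bidirectionally against DMSO.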
Hepatocyte nuclear factor 6 (Homo sapiens), sequence (Q9UBC0 whole entry, looked up, the tested form may be a part): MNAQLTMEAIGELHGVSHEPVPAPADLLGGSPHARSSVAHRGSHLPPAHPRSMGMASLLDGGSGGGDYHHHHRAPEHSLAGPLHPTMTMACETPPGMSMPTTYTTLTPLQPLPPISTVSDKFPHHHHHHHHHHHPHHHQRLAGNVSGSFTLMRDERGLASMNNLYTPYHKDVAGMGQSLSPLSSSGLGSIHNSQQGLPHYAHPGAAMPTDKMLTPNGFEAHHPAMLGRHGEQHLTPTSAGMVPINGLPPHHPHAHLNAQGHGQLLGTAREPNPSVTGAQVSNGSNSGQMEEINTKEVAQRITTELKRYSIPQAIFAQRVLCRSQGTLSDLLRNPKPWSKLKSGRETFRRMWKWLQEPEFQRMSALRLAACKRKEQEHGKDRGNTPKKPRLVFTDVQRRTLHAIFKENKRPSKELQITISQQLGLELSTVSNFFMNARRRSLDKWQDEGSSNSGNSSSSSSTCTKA

Assay [5] concerns the target Heat shock factor protein 1 (Homo sapiens) (UniProt Q00613). Briefly: ATG_HSE_CIS: Attagene CIS-FACTORIAL HepG2 Assay for human Heat Shock Transcription Factor 1 (HSE) (AID 2282953). To be noted: HepG2 HSE cis-reporter, Attagene RNA transcription; actives raise or lower the signal. Summed up:
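After a 24 h incubation with test chemical, transfected HepG2 cells were harvested for RNA; reporter transcripts were measured by RT-PCR and capillary electrophoresis. Values reflect gain or loss of signal relative to DMSO.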

Assay [6] is described as follows: ATG_MRE_CIS: Attagene CIS-FACTORIAL HepG2 Assay for human Metal Responsive Element (MRE) (AID 2282954). To be noted: HepG2 MRE cis-reporter transcription, Attagene multiplex; actives raise or lower the signal. Summed up: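 RT-PCR/capillary electrophoresis readout of reporter mRNA, 24 h post-dosing, in HepG2 cells transfected with multiplexed cis-regulated reporter constructs. Gain or loss of signal fitted bidirectionally against DMSO baseline.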

Assay [7] is described as follows: ATG_PBREM_CIS: Attagene CIS-FACTORIAL HepG2 Assay for human Phenobarbital-responsive Enhancer Module (PBREM) (AID 2282955). To be noted: HepG2 PBREM cis-reporter, Attagene multiplexed transcription; actives raise or lower the signal. The procedure, abridged: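 After a 24 h incubation with test chemical, transfected HepG2 cells yield total RNA; reporter-specific RT-PCR products are fluorescently labelled, HpaI-digested and resolved by capillary electrophoresis against ROX size standards.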

The target of assay [8] is Paired box protein Pax-6 (Homo sapiens) (UniProt P26367). Nature of the assay: ATG_Pax6_CIS: Attagene CIS-FACTORIAL HepG2 Assay for human Paired Box 6 (PAX6) (AID 2282956). To be noted: HepG2 CIS-FACTORIAL PAX6 reporter transcription, RNA readout; actives raise or lower the signal. Summed up: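 Read-out is reporter transcript level, measured by RT-PCR with fluorescent primer extension and capillary electrophoresis after 24 h dosing of transfected HepG2 cells. Activity in either direction fitted relative to DMSO control.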
Paired box protein Pax-6 (Homo sapiens), sequence (P26367 whole entry, looked up): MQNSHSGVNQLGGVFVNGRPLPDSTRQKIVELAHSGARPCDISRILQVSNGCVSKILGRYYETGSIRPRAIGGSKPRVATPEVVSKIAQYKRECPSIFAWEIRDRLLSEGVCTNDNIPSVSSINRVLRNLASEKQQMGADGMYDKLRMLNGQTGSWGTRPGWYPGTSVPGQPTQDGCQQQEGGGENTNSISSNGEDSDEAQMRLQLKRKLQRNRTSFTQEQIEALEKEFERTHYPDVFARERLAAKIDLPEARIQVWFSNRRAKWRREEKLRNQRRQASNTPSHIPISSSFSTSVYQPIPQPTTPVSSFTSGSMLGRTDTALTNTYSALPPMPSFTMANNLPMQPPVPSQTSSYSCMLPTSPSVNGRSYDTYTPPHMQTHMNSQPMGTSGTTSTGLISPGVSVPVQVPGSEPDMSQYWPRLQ

Assay [9] can be described thus: ATG_M_32_CIS: Attagene CIS-FACTORIAL HepG2 Assay for M32 Transcription Factor (Internal Marker) (AID 2282949).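 Also: background control marker of the multiplexed CIS panel rather than a real target.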 The following applies: HepG2 Attagene cis-factorial M32 reporter, mRNA; actives raise or lower the signal. Summed up:
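Transient MRTU transfection of HepG2; 24 h compound treatment; TriZol RNA, oligo(dT) RT, reporter PCR, 6-FAM primer extension, HpaI cut, CE. Gain/loss of signal vs DMSO.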

Active and inactive are the calls of the source. The calls were made as follows: active = hit-call score of the fitted dose curve at least 0.9, where 1 is the maximum; inactive = score below 0.9.

Heat shock factor protein 1 (Homo sapiens), sequence (Q00613 whole entry, looked up): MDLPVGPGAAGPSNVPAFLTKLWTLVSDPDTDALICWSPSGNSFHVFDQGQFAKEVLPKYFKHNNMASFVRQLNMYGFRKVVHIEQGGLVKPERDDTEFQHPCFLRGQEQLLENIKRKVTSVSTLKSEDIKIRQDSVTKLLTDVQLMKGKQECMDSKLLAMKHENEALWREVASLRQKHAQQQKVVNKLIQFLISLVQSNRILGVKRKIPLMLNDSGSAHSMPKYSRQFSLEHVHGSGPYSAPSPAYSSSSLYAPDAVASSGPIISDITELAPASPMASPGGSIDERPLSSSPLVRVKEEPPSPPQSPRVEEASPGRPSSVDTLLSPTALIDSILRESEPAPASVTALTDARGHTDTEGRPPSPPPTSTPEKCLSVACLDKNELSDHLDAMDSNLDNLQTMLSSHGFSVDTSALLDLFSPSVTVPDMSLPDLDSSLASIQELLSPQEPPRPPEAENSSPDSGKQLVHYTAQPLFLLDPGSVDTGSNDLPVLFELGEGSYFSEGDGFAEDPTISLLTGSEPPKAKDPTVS
Hypoxia-inducible factor 1-alpha (Homo sapiens), sequence (Q16665 whole entry, looked up): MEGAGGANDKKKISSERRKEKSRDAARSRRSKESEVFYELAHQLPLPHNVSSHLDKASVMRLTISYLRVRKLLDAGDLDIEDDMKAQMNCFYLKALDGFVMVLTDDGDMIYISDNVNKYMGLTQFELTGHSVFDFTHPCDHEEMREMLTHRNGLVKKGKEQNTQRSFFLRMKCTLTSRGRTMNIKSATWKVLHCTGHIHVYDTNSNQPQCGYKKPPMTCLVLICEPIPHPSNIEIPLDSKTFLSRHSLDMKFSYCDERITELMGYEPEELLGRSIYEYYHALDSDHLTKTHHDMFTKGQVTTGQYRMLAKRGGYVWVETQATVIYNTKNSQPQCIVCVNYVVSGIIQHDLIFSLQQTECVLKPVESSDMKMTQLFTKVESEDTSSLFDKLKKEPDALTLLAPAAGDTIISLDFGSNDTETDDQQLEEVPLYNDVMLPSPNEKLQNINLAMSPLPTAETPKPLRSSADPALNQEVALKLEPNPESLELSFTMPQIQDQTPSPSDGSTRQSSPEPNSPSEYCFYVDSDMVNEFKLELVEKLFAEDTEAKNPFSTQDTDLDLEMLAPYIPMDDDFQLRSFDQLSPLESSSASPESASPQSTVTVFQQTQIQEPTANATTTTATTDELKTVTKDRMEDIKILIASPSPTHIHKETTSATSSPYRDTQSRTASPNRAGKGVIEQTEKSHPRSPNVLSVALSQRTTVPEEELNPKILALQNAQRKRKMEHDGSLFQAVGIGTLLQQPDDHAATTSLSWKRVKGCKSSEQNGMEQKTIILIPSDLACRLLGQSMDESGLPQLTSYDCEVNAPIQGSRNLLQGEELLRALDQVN

`N#Cc1cscn1`: the outcome in assay [1], in assay [2], in [3], in assay [4], in [5] and in [6] was inactive. Moreover, the result in assay [7] and in assay [8] was inactive.
As to `CCCCCCCCCC(C)C=O` (stereo not given), the call in [2], in assay [3], in assay [4], in [5], in assay [6] and in [7] was inactive. Moreover, in assay [8], the molecule was called inactive.
As for `CC1(C)O[C@@H]2[C@@H](CO[C@@]3(COS(N)(=O)=O)OC(C)(C)O[C@@H]23)O1`, the result in assay [9], in assay [2], in assay [3], in assay [4], in [5] and in assay [6] was inactive. In addition, the outcome in assay [7] and in assay [8] was inactive.
Turning to `CC(=O)O[C@@H]1CC2CCC1(C)C2(C)C` (stereo not given in full), the molecule was called inactive in assay [1], in [9], in [3], in [4], in assay [6] and in [7]. Moreover, the molecule was classed as inactive in [8].
In the case of `O=C(O)CCCCCCCCC(=O)O`, the molecule was called inactive in assay [1], in [2], in [3], in [4], in assay [5] and in [6]. The result in [7] and in [8] was inactive.
For `CCCCCCC(C)Nc1ccc(Nc2ccccc2)cc1` (stereo not given), the outcome in assay [1], in assay [9], in [3], in [4] and in assay [8] was inactive. In addition, the figures for the AC50 in [5] and in assay [6] were 60.8 µM (active) and 48.9 µM (active), respectively.
On to `CC(C)CCCCCCc1ccc(OCCOCCO)cc1`, for which the result in assay [1], in [3], in [4], in assay [5], in [6] and in assay [7] was inactive. Further, in assay [8], the outcome was inactive.
`O=C(O)CCCCCCCCCCCC(=O)O`: the molecule was classed as inactive in assay [9], in assay [2], in assay [4], in assay [5], in assay [6] and in assay [8].
On to `Nc1c(Cl)cc(Cl)cc1[N+](=O)[O-]`, for which the outcome in [9], in [2], in assay [3], in assay [4], in assay [6] and in [7] was inactive. Moreover, the molecule was classed as inactive in assay [8].
Regarding `O=Cc1ccccc1S(=O)(=O)O`, the result in assay [1], in [9], in assay [3], in assay [4], in assay [5] and in [6] was inactive. Moreover, the result in assay [7] and in assay [8] was inactive.
For `COc1ccc(CCC(C)=O)cc1`, the molecule was classed as inactive in [1], in [9], in assay [3], in assay [4], in assay [5] and in [6]. The molecule was classed as inactive in [8].
As for `Cc1ccc(OC(=O)c2ccccc2O)cc1`, the molecule was classed as inactive in [9], in assay [2], in [3], in assay [4], in assay [5] and in assay [6]. Moreover, the outcome in [7] and in assay [8] was inactive.
As for `CCN(CCN)c1cccc(C)c1`, the molecule was called inactive in assay [1], in [2], in [3], in assay [4], in [6] and in assay [7]. In addition, the result in assay [8] was inactive.
In the case of `CN(C)c1cccc(O)c1`, the call in [1], in assay [3], in assay [4], in [5], in assay [6] and in [7] was inactive. Also, the molecule was called inactive in [8].
As for `CC(C)(C)CC(C)(C)c1ccc(OCCOCC[N+](C)(C)Cc2ccccc2)cc1`, the result in assay [1], in assay [2], in assay [3], in assay [4] and in assay [8] was inactive. Moreover, the half-maximal activity concentration (AC50) in [6] was 8.35 µM (active).
Consider `COc1ccc(COC(C)=O)cc1`, for which the molecule was called inactive in [1], in [2], in assay [3], in [4], in [5] and in [6]. Further, the result in [7] and in assay [8] was inactive.
`C#CC(C)N(C)C(=O)Nc1ccc(Cl)cc1` (stereo not given): the outcome in [9], in assay [2], in assay [3], in assay [4], in assay [5] and in [6] was inactive. Moreover, the outcome in assay [7] and in [8] was inactive.
For the molecule `O=[N+]([O-])c1cccc(Cl)c1`, the molecule was called inactive in [1], in [9], in [3], in [4], in assay [6] and in [8].
Regarding `C/C=C(\C)C(=O)OCCc1ccccc1`, the outcome in [1], in assay [9], in assay [3], in [4], in assay [5] and in assay [6] was inactive. For the same molecule, the result in assay [7] and in assay [8] was inactive.
Consider `C[N+](C)(C)CCCCCC[N+](C)(C)C`, for which the call in assay [9], in [2], in assay [4], in assay [5], in [6] and in assay [7] was inactive. Besides, in assay [8], the outcome was inactive.
Take `CS(=O)(=O)OCCCCOS(C)(=O)=O`: the call in assay [9], in assay [2], in [3], in assay [4], in assay [5] and in [6] was inactive. In assay [8], the molecule was classed as inactive.
Take `Cc1cc(C)nc(NS(=O)(=O)c2ccc(N)cc2)n1`: the outcome in assay [9], in assay [3], in assay [4], in assay [5], in [6] and in assay [7] was inactive. Moreover, the outcome in [8] was inactive.
Regarding `Cc1ccc(-c2ccccc2)cc1`, the result in [1], in assay [2], in [3], in [4], in assay [5] and in assay [6] was inactive. Further, the result in [7] and in [8] was inactive.
For the molecule `CC(C)(CO)[C@@H](O)C(=O)NCCC(=O)O`, the outcome in [1], in assay [4], in [5], in assay [6], in assay [7] and in assay [8] was inactive.
As for `CC(=O)C(C)O` (stereo not given), the molecule was called inactive in assay [9], in assay [2], in assay [3], in [4], in assay [5] and in assay [6]. Also, the result in assay [7] and in assay [8] was inactive.
Consider `CC(C)C(OC(=O)c1ccccc1)C(C)(C)COC(=O)c1ccccc1` (stereo not given), for which the result in [9], in [2], in assay [3], in assay [4], in assay [5] and in assay [6] was inactive. The result in [7] and in assay [8] was inactive.
Regarding `CC(C)CC(C)CC(O)CC(C)C` (stereo not given), the result in assay [9], in assay [3], in [4], in [5], in assay [6] and in assay [7] was inactive. In assay [8], the outcome was inactive.
In the case of `CCCCCCOC(=O)C(C)C`, the result in assay [9], in assay [2], in assay [3], in assay [4], in [5] and in assay [6] was inactive. Moreover, the outcome in assay [8] was inactive.
Take `CCNCCO`: the call in assay [9], in assay [2], in [3], in assay [4], in [5] and in [6] was inactive. Also, in [8], the molecule was classed as inactive.
